This is a sample that favours compounds with a hit; in the whole collection about 4.7% have one here.
SKKanGAS inh: inhibitors of SKKanGAS S. pyogenes growth in kanamycin (SK-promoter or general growth effect); 1.3% of 300,000 active; inhibition, % at 7.5 µM; BacTiter-Glo, 6 h;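 active = mean replicate score, as percent of positive control median, at least 50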;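 also: strain carries kanamycin resistance gene driven by streptokinase promoter and grows in 40 µg/ml kanamycin; loss of luminescence reflects streptokinase promoter inhibition or plain growth inhibition; 0% = median of DMSO wells and 100% = positive control at its reference dose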
TIM10 inh: growth inhibitors of TIM10 yeast strain. S. cerevisiae TIM10 strain growth, BacTiter-Glo luminescence, 24 h. inhibition, % at 10 µM. 1.4% of 330,000 active. AID 463195;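 active = inhibition of 40% or more at the single tested concentration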;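 also: wild-type TIM10 isogenic control strain grown at permissive 25 °C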
PfHsp90 set2: inhibits growth of yeast expressing Plasmodium falciparum Hsp90; S. cerevisiae expressing PfHsp90, BacTiter-Glo ATP, 48 h; yeast lacking PDR1 and PDR3 efflux regulators; inhibition, % at 9.4 µM; 0.32% of 310,000 active;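 active = every replicate shows inhibition above about 80%, whatever the replicate mean, limit read from the data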;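 also: 0% = DMSO neutral controls and 100% = 20 µM radicicol positive controls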
ATG4B inh: blocks human ATG4B protease cleavage of LC3 substrate | Q9Y4P1 | ATG4B cleavage of LC3-PLA2, NBD-HPC fluorescence, 1 h | inhibition, % at 8.33 µM | 0.51% of 340,000 active; in the data active = inhibition above about 40%
Target sequence (Q9Y4P1 whole entry, looked up): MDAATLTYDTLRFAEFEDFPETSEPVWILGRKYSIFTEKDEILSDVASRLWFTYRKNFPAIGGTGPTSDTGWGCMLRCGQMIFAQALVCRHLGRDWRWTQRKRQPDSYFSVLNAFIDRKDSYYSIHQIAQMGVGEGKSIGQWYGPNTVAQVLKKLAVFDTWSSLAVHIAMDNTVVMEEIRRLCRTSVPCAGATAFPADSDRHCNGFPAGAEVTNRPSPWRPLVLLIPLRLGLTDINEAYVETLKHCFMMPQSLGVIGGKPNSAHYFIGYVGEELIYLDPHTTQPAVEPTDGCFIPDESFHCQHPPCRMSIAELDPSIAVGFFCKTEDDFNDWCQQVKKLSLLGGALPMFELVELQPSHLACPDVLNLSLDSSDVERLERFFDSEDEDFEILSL
tim10-1 inh: tim10-1 yeast growth inhibition; AID 463190; 2.2% of 330,000 active; inhibition, % at 20 µM; S. cerevisiae tim10-1 ts strain growth, BacTiter-Glo, 24 h;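 active = inhibition of at least 40%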;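 also: mutant grown at 25 °C; 0% = DMSO wells with yeast and 100% = wells holding no yeast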
tim23-1 inh: inhibits growth of tim23-1 mutant yeast. S. cerevisiae tim23-1 growth, BacTiter-Glo luminescence, 24 h. inhibition, % at 20 µM. 1.3% of 330,000 active;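 active = growth inhibition of the mutant yeast at or above 50%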;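 also: temperature-sensitive mutant grown at 25 °C; plate controls were DMSO-treated mutant yeast for no effect and medium wells lacking yeast for full effect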
tim10-1 confirm: confirmation of tim10-1 mutant yeast growth inhibitors. shares compounds with tim10-1 inh. S. cerevisiae tim10-1 ts strain growth, BacTiter-Glo, 24 h. inhibition, % at 20 µM. 56% of 7,400 active;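 active = inhibition of yeast growth at or above a set limit in either of two repeat tests at 20 µM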;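 also: tim10-1 mutant grown at permissive 25 °C to find synthetic lethal compounds; 0% = DMSO yeast wells and 100% = medium wells without yeast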
Active calls of the source: *; . = not tested or not shown.

SMILES | SKKanGAS inh | TIM10 inh | PfHsp90 set2 | ATG4B inh | tim10-1 inh | tim23-1 inh | tim10-1 confirm
CC1CCCC/C1=N\NC(=S)Nc1ccccc1 (stereo not given) | 9.4 | 27.6 | -1.7 | -2.4 | 22.7 | 24.4 | .
COc1ccc(/C=C(\C#N)C(=O)N2COCC2(C)C)cc1 | -4.3 | 20.6 | -9.9 | -1.4 | 46.6* | 46.6 | 31.3*
Cc1ccnc(Nc2nc(-c3ccc(F)cc3)cs2)c1 | 0.8 | 31.3 | -0.1 | 20.0 | 41.8* | 47.2 | 14.2
O=C(Cc1ccccc1)Nc1ccccc1N1CCOCC1 | 3.9 | 4.0 | . | -5.1 | 0.9 | 6.1 | .
COc1ccc(-c2nnc(NC(=O)c3ccc(S(=O)(=O)N4CCc5ccccc5C4)cc3)o2)cc1 | 94.1* | 39.4 | -7.2 | 11.5 | 44.4* | 12.5 | 39.0*
O=S(=O)(Nc1ccc2c(c1)OCO2)c1cccs1 | -4.8 | 3.1 | 7.8 | -2.1 | 5.0 | 14.4 | .
Cc1[nH]c2ccc(F)cc2c1CCN(Cc1ccncc1)C(=S)Nc1ccc(F)cc1 | 13.6 | -3.5 | -11.4 | -3.3 | 41.9* | 30.1 | 7.2
COc1ccc(NC2CCCN(C(=O)c3ccc4[nH]c(C)c(C)c4c3)C2)cc1 (stereo not given) | 4.6 | 4.0 | 0.2 | 23.7 | 14.1 | 19.5 | .
Cc1ccc(C2CC2C(=O)NNC(=S)Nc2ccc(Cl)cc2)cc1 (stereo not given) | -0.1 | 6.8 | 11.1 | -10.1 | 46.5* | 4.0 | 31.4
O=C1Nc2cc(C(=O)N3CCOCC3)ccc2S/C1=C\c1ccccc1 | 4.8 | -11.0 | 1.6 | -7.5 | 10.0 | -13.3 | .
C=CCN1C(=O)C(Cc2ccc(SC(F)F)cc2)SC1=Nc1ccc(C(=O)O)cc1 (stereo not given) | 7.0 | 6.9 | -14.9 | 17.1 | 11.6 | 21.5 | .
COc1ccc(C(=O)NCCS(=O)(=O)NCc2cccnc2)cc1 | -11.5 | -3.9 | -20.3 | -9.0 | -10.8 | 7.0 | .
COc1ccc(-c2nnc(SCC(=O)N3CCc4ccccc4C3)o2)cc1 | 2.2 | 35.8 | -11.7 | 21.4 | 43.3* | 43.3 | 27.4
O=C(NCC(c1cccs1)N1CCOCC1)c1cc([N+](=O)[O-])cc([N+](=O)[O-])c1 (stereo not given) | 9.9 | -2.7 | 20.0 | -7.8 | 41.9* | 19.3 | 12.8
CCc1ccc2nc3nc(C)cc(C)c3c(N)c2c1 | 1.3 | 36.1 | -2.6 | -4.9 | 46.6* | 8.0 | 40.8*
COc1ccc(C(=O)COC(=O)c2cc(S(=O)(=O)NCc3ccccc3)ccc2O)cc1 | 17.6 | 22.0 | . | -1.9 | 25.7 | 23.4 | .
Cc1ccc(CS(=O)(=O)Cc2ccc(C(=O)NC3CCCCCC3)o2)cc1 | 1.5 | -3.4 | 20.5 | -8.1 | 11.1 | 3.9 | .
CC(/C=C/c1cccc([N+](=O)[O-])c1)=N/NC(=O)c1cccnc1 | -8.3 | 9.6 | 5.9 | 8.1 | 40.2* | 25.9 | 20.6
CC12CCC(C(=O)N3CCN(C(c4ccccc4)c4ccccc4)CC3)(OC1=O)C2(C)C (stereo not given) | 1.0 | 27.5 | 26.9 | 0.7 | 41.3* | 34.3 | 15.2
Cc1c(C(=O)O)oc2c1/C(=N\O)CCC2 | -2.6 | -9.7 | -1.3 | 1.5 | -0.6 | 2.8 | .
O=C(CCN1CCOCC1)N1CCCC(Nc2ccc(F)cc2)C1 (stereo not given) | -0.4 | -1.1 | 12.2 | -5.8 | 2.7 | 1.7 | .
Cc1[nH]c2ccc(C(=O)N3CCN(c4ccc(F)cc4)CC3)cc2c1C | 7.8 | 23.3 | -13.5 | -12.2 | 54.4* | 48.0 | 24.5
CCCCC(c1nnnn1CC1CCCO1)N1CCN(c2nc3ccccc3s2)CC1 (stereo not given) | . | . | -0.7 | -2.6 | . | . | .
O=C(COC(=O)C1CC(=O)N(Cc2ccco2)C1)c1ccc(OC(=O)c2ccco2)cc1 (stereo not given) | -6.5 | 20.7 | 33.6 | 3.0 | 13.4 | 5.6 | .
Cc1ccc2nc(Nc3ccc(F)cc3)c3nncn3c2c1 | -6.3 | 28.5 | -13.4 | -0.1 | 1.4 | 36.7 | .
SMILES | SKKanGAS inh | TIM10 inh | PfHsp90 set2 | ATG4B inh | tim10-1 inh | tim23-1 inh | tim10-1 confirm
Cc1cc(C)c(Cn2cnc3ccccc32)c(C)c1 | 20.8 | 26.2 | -7.0 | -0.6 | 43.1* | 39.6 | 20.1
O=C(Nc1nnc(-c2ccccn2)o1)c1ccc(Br)cc1 | 5.5 | 14.3 | -38.0 | 24.9 | 46.1* | 29.4 | 28.6
COc1cccc(NC(=O)Nc2ccccc2C(N)=O)c1 | 1.0 | 3.8 | 15.2 | -7.5 | 8.8 | 15.4 | .
O=C(CN(CCc1ccccc1)S(=O)(=O)c1ccc(Br)cc1)N/N=C/c1ccc2c(c1)OCO2 | 5.2 | -19.7 | -2.5 | -2.3 | 20.0 | -21.4 | .
CSc1nc2nc(C)cc(-c3ccccc3)n2n1 | -14.0 | -5.5 | -13.2 | -9.5 | 14.6 | 19.6 | .
CN=C(Nc1cc(Cl)ccc1Cl)SC1CC(=O)N(c2ccc(C(=O)OC)cc2)C1=O (stereo not given) | 51.6* | 14.5 | . | -29.0 | 43.6* | 41.6 | 41.8*
COc1ccc(-c2cc(-c3ccc(O)cc3)nc(N)c2C#N)cc1 | -2.0 | 13.6 | 10.5 | -7.9 | 30.3 | 48.8 | .
Cc1oc(=O)c(NC(=O)c2ccc(Cl)cc2)cc1C(=O)c1ccccc1 | -0.1 | 27.9 | 59.1 | 13.7 | 56.4* | 37.4 | 57.1*
CN(C)c1ccnc2sc(C(=O)c3ccc(Br)cc3)c(N)c12 | 21.0 | 28.6 | 2.0 | 21.3 | 42.9* | 33.0 | 9.4
O=[N+]([O-])c1nn(-c2ccc(Cl)cc2)n(O)c1=NCc1cccnc1 | -1.6 | 29.5 | 0.9 | 8.9 | 42.2* | 35.1 | 30.4*
COC(=O)C1=C(C)N(c2cccc(C)c2)C(=O)/C1=C\c1cccs1 | -20.5 | 9.4 | 9.0 | 16.2 | 9.2 | 34.5 | .
Cc1nc([N+](=O)[O-])c(Sc2nc3ccccc3[nH]2)n1Cc1ccccc1 | 5.7 | 4.2 | 10.1 | -3.6 | 43.7* | 22.9 | 22.1
O=C(O)COc1ccc(Br)cc1/C=C1/SC(=O)N(CC(=O)N2CCCC2)C1=O | -0.2 | 2.1 | -10.3 | -2.9 | 16.4 | -0.9 | .
NCc1nc(-c2ccc(Cl)cc2)no1 | -11.4 | -34.5 | -8.2 | -2.5 | 5.7 | 1.1 | .
Cc1nc2c(-c3ccc(F)cc3)cnn2c(N)c1-c1ccc(F)cc1 | 6.8 | 31.4 | -22.7 | 0.2 | 20.5 | 32.7 | .
CCN1C(=O)CS/C1=N\S(=O)(=O)c1ccc(Cl)cc1 | 5.3 | 7.3 | . | 5.1 | 6.3 | 16.2 | .
COc1ccccc1N1CCN(C(=O)c2ccc3[nH]c4c(c3c2)CCCC4)CC1 | 6.6 | 28.1 | -9.3 | -4.0 | 39.6 | 41.4 | .
COc1ccc(-c2c[n+]3c4n2CCCCC4=C(c2ccccc2)C3)cc1 | 11.3 | 35.7 | . | -4.4 | 44.6* | 37.5 | 17.2
CC1(C)Cc2ccccc2/C(=C/C(=O)N2CCCCCC2)N1 | -9.2 | 36.9 | 44.8 | 2.9 | 42.5* | 31.8 | 40.2*
CCOC(=O)N1CCN(c2c(F)cc3[nH]c(=S)[nH]c3c2Br)CC1 | 7.5 | 23.0 | 17.2 | -0.7 | 57.3* | 34.8 | 28.6
C/C(=N\NC(=O)CNC(=O)c1cccs1)c1ccc(Cl)c(Cl)c1 | 1.8 | 2.4 | -11.4 | -4.3 | 50.6* | 40.9 | -5.0
O=C(O)c1cccc(-c2ccc(/C=N/NC(=O)C3COc4ccccc4O3)o2)c1 (stereo not given) | . | -5.0 | -22.0 | -4.5 | -3.5 | 16.3 | .

From PubChem
